# A selection: hits, their analogues and other compounds. The true share with any hit is near 3.2%.
# Tau fibril FP: inhibitors of human tau fibril formation | P10636 | hit rate 0.39% among 280,000 | Potency, µM (highest dose often 57.7 µM), for inactives: at the highest dose activity, negative = inhibition, most hits filed as inhibitors | K18 P301L tau heparin fibrillization, Alexa594 FP, 6 h; also: potency is read from the fitted curve at half-maximal effect; % is scaled to controls: 0 for no effect and ±100 for the full control effect; nearly all actives have a fitted effect of over 55% in size
# Target sequence (P10636 561-689 P618L limits assumed): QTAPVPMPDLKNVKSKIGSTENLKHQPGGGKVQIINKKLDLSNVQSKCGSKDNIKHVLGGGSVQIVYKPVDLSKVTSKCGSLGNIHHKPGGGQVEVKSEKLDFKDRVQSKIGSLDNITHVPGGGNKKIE
#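 FP of Alexa 594-tau after heparin (20 uM) induction. Substrate: human K18 P301L, 15 uM unlabeled, 0.24 uM labeled. Buffer 100 mM sodium acetate pH 7. 6 hr, 37 C.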
# JMJD2E inh: inhibitors of human JMJD2E histone demethylase | B2RXH2 | JMJD2E catalytic domain, FDH-coupled NADH fluorescence (FDH is formaldehyde dehydrogenase) | Potency, µM (doses to about 57.1 µM), inactives show at the highest dose activity change, negative = inhibition, actives largely listed as inhibitors | hit rate 1.6% among 230,000; active = well fitted inhibition curve with a large enough effect, not every such curve was filed as active; inconclusive = small, poorly fitted or top-dose-only effect, or another doubt; inactive = no such curve, though single readings can be large or run the other way;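 also: potency is read from the fitted curve at half-maximal effect; 0% = wells with enzyme and -100% = buffer wells without enzyme; nearly all actives have a fitted effect of over 50% in size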
# Target sequence (B2RXH2 1-337 limits assumed): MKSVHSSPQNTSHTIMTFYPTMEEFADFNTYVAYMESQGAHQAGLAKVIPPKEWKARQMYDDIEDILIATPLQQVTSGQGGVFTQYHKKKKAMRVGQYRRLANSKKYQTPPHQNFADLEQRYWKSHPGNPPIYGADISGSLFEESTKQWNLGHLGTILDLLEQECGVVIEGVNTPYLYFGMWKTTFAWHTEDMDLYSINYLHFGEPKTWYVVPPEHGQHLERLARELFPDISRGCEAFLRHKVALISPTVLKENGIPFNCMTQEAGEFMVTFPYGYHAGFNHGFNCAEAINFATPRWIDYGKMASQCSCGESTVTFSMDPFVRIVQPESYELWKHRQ
# Lamin A splicing: modulators of lamin A splicing; HeLa LMNA splicing GFP/RFP minigene ratio, 48 h; Potency, µM (titrated, usually from 46.1 µM), inactives show top-dose ratio change, negative = inhibition, actives largely listed as inhibitors; hit rate 0.01% among 200,000; AID 1487; active = well fitted inhibition curve with a large enough effect in the signal ratio, with a control signal flat, not every such curve was filed as active; inconclusive = small, poorly fitted or top-dose-only effect, or effect the other way, or a change in a side signal; the % refers to the signal ratio; also: potency is read from the fitted curve at half-maximal effect; % is scaled to controls: 0 for no effect and ±100 for the full control effect
#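 S3 HeLa stable clones carrying a lamin A-EGFP splicing minigene plus DsRed2 were seeded at 600 cells/well in Opti-MEM with 2% FBS, pin-dosed and incubated 48 h at 37°C. Acumen cytometry (488 nm) gave the GFP/RFP total-intensity ratio.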
# CBFb-RUNX1 inh: CBF-beta/RUNX1 interaction disruption; Q01196+Q13951; AlphaScreen CBFb-His/RUNX1-biotin binding, biochemical; Potency, µM (top dose mostly 59.8 µM), without a hit: at the highest dose activity, negative = inhibition, usual class: inhibitors; 230,000 tested, under 10 active; also: % of control where 0% means no effect
#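 Read-out: AlphaScreen. Format: His-CBF-beta with biotinylated RUNX1 (30 nM each) preincubated 20 min, compound 15 min, Ni-chelate plus streptavidin beads 90 min; room temperature throughout.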
# Tau fluor counter: counter-screen for tau fibril formation inhibitors | tau K18 P301L Alexa594 fluorescence, heparin fibrillization | Potency, µM (highest dose often 57.7 µM), inactives show top-dose activity change, negative = decrease | hit rate 0.93% among 280,000 | AID 1463; also: potency is read from the fitted curve at half-maximal effect; % is scaled to controls: 0 for no effect and ±100 for the full control effect; nearly all actives have a fitted effect of over 55% in size
#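 Human tau K18 P301L (15 uM unlabeled, 0.24 uM Alexa 594-labeled) in 100 mM sodium acetate pH 7 with 20 uM heparin, 6 hr at 37 C. ThT 30 uM added, 1 hr ambient; Alexa 594 FP and total fluorescence read at 555/632 nm.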
# Tau ThT inhib: blocks human tau fibril formation measured by thioflavin T. recombinant tau K18 P301L (four-repeat tau fragment), heparin-induced fibrillization, ThT fluorescence. hit rate 2.1% among 270,000. Potency, µM (titrated, usually from 57.4 µM), without a hit: at the top dose activity, negative = inhibition, usual class: inhibitors; also: potency is read from the fitted curve at half-maximal effect; % is scaled to controls: 0 for no effect and ±100 for the full control effect; nearly all actives have a fitted effect of over 55% in size
#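 Recombinant human tau K18 fragment […] carrying P301L, 15 uM unlabeled plus 0.24 uM Alexa 594-labeled, was fibrillized with 20 uM heparin in 100 mM sodium acetate pH 7 for 6 hr at 37 C; 30 uM ThT fluorescence read after 1 hr.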
# * = called active by the depositor; u = inconclusive; x = no result given; ! = a repeat was not active; [ ] = another dose, or the depositor's remark. Unless noted, calls follow the shape of the dose curve; as a rule, active = well fitted curve in the direction sought with a large enough effect; inconclusive = small, poorly fitted or top-dose-only effect, or another doubt; inactive = no such curve, though single readings can be large; an effect the other way counts as inactive or inconclusive.
SMILES,Tau fibril FP,JMJD2E inh,Lamin A splicing,CBFb-RUNX1 inh,Tau fluor counter,Tau ThT inhib
COc1ccccc1N1C(=O)NC(=O)/C(=C\c2cnn(-c3ccccc3)c2)C1=O,-6.0%,-16.9%,-14.4%[46 µM],-3.5%,-4.4%,u
Cc1ccc(N2C(=O)NC(=O)/C(=C\c3ccc([N+](=O)[O-])o3)C2=O)cc1,u,-9.0%,8.4%[46 µM],u,-14.9%,22.4µM*
CCOC(=O)c1ncc2[nH]c3ccc(OCc4ccccc4)cc3c2c1COC,-15.8%,x,x,u,3.98µM*[quencher],u
C[C@@H]1OC(OC2C(OC3CC[C@@]4(C)C5CC=C6C7CC(C)(C)CC[C@@]7(C(=O)O)CCC6(C)C5(C)CCC4[C@]3(C)CO)OCC(O)C2O)C(O)C(O)C1O (stereo not given in full),-10.1%,-3.3%,u,x,-5.6%,-6.7%
COc1ccc(N2C(=O)/C(=C/C=C/c3ccccc3[N+](=O)[O-])C(=O)NC2=S)cc1,u,u,x,-19.8%,u,28.2µM*
O=C1NC(=O)c2c1c1c3ccccc3[nH]c1c1[nH]c3ccccc3c21,-8.6%,x,x,6.6%,14.1µM*[quencher],u
O=c1[nH]c(=S)n(-c2ccc(Cl)cc2)c(O)c1C=Nc1ccc(N2CCOCC2)cc1,-7.2%,3.5%,2.8%[46 µM],-3.7%,u,25.1µM*
COc1cccc(N2C(=O)NC(=O)/C(=C/c3ccc([N+](=O)[O-])s3)C2=O)c1,-94.9%,25.1µM*,x,u,-50.8%,x
COc1ccc(CC2c3cc(OC)c(OC)cc3CCN2C)cc1O (stereo not given),-6.5%,-15.1%,4.0%,0.5%[2.36 µM],-6.1%,-9.7%
CC(C)(O)C1O[C@H]2CC[C@@]3(C)[C@@](O)(CC[C@H]4Cc5c([nH]c6ccccc56)[C@@]43C)C2=CC1=O (stereo not given in full),u,x,x,-14.7%,15.8µM*[quencher],u
CC(C)[C@@]1(NC(=O)[C@@H]2C[C@@H]3c4cccc5[nH]cc(c45)C[C@H]3N(C)C2)O[C@@]2(O)[C@@H]3CCCN3C(=O)[C@H](Cc3ccccc3)N2C1=O,u,u,1.9%,-18.8%,2.82µM*[quencher],u
CCOc1ccc(N2CC(c3nc4ccccc4n3CCC3CCCCC3)CC2=O)cc1 (stereo not given),-4.2%,x,x,x,-9.6%,u
COc1ccccc1N1C(=O)NC(=O)/C(=C/c2ccc([N+](=O)[O-])s2)C1=O,31.6µM*,u,x,u,u,x
CC(C)[C@@]1(NC(=O)[C@@H]2C[C@@H]3c4cccc5[nH]cc(c45)C[C@H]3N(C)C2)O[C@@]2(O)C3CCCN3C(=O)[C@H](Cc3ccccc3)N2C1=O (stereo not given in full),u,-9.2%,u,u,7.08µM*[quencher],u
c1ccc2c(c1)Nc1ccccc1S2,7.2%,10.9%,u,-22.1%[21.7 µM],15.8µM*[quencher],u
NNCc1cccc(O)c1,u,22.4µM*!,u,17.0%,u,u
Cc1ccc(N/N=C/c2c(O)n(-c3ccccc3)c(=O)[nH]c2=O)cc1,u,-22.7%,x,-10.2%,u,15.8µM*
CCN(CC)c1ccc(N=Cc2c(O)n(-c3ccccc3C)c(=O)[nH]c2=O)cc1,0.3%,-25.0%,3.7%,-12.7%,-30.0%,20µM*
CC(C)CCCC1(C)C=Cc2c(O)c3c(c(CCC(C)C)c2O1)OC12C(CC4CC1C(C)(C)OC2(CCC(C)C(=O)O)C4O)C3=O (stereo not given),-7.3%,-10.2%,x,-12.4%,-3.6%,u
COc1ccc(N2C(=O)/C(=C/c3cccs3)C(=O)NC2=S)cc1,6.2%,u,x,4.4%,2.0%,x
CCc1ccc(NC(=O)c2ccc(F)c(S(=O)(=O)N3CCc4ccccc4C3)c2)cc1,u,x,-25.9%[46 µM],x,-26.0%,-1.7%
COc1ccc(CN2CCN(c3ncnc4sc5c(c34)CCCC5)CC2)cc1F,1.4%,x,x,x,-12.2%,u
O=c1[nH]c2ccccc2c(=O)n1-c1ccc(Cl)cc1Cl,-4.1%,u,u,-5.1%,-1.5%,-2.6%
Cc1ccc(-c2nnc(Nc3ccc(O)cc3)c3ccccc23)cc1S(=O)(=O)N1CCOCC1,u,x,x,x,u,-2.9%
CCOC(=O)c1c(C)n(C(C)C)c2ccc(OC(=O)c3ccc(N4C(=O)CCC4=O)cc3)cc12,u,-0.7%,-16.0%,-13.3%,-3.0%,6.8%
CCN(CC)c1ccc(N=Cc2c(O)n(-c3ccccc3)c(=O)[nH]c2=O)cc1,-13.5%,7.94µM*,x,-3.3%,u,x
